Activity calls are given as the source filed them.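 How the source made its calls, unless noted: active means fluorescence slope higher than the sample average by over 3 SD (cut at about -0.22 in these data, passing the limit was not always enough); inactive means the rest.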

A short description of experiment [1]: inhibitors of TNFa-induced NFkB p65 translocation, primary screen, imaging, HUVEC, MLSMR starter and 10KST1 sets (AID 438;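 active means inhibition above 20% together with a positive visual image hit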;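 further: compound added about 3h40 before a 20 min TNFalpha stimulation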;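 on inhibition: signal is the nuclear over cytoplasmic p65 intensity ratio per well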). Particulars: HUVEC TNFa-induced p65 nuclear translocation; cell count: measured here: nuclei count (cytotoxicity indicator), at 2.08 µM; inhibition: at 2 µM, stronger effect = higher value, 0% TNFa-plus-vehicle, 100% no-TNFa wells.
Experiment [2] can be described thus: reduction of polyQ htt aggregates in cells – imaging, exon1htt(103Q)mCFP cells, high-content imaging, primary screen (AID 483;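 active means visual image review flags a hit and inhibition of aggregation exceeds 20%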;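 further: compound exposure lasted 3 days before fixation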;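 on nuclei count: percent of the per-plate median nuclei count of sample wells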). Particulars: exon1htt(103Q)mCFP cell line, aggregate imaging, at 2 µM; inhibition of aggregation: stronger effect = higher value; nuclei count: measured here: cell count, toxicity.
A short description of experiment [3]: endothelial E-selectin expression blockers – imaging, HUVEC, immunofluorescence, MLSMR starter and 10KST1 sets, primary screen (AID 487;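 active means visually confirmed hit in the image check and inhibition above 20%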;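 on inhibition: signal is fraction of cell area covered by stained E-selectin grains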;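 on nuclei count: 100% = median nuclei count of all wells on the same plate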). Particulars: HUVEC TNFalpha-induced E-selectin immunofluorescence imaging, at 2 µM; inhibition: stronger effect = higher value; nuclei count: measured here: cell number, toxicity.
For experiment [4], the target named is Voltage-gated potassium channel subunit beta-2 (Rattus norvegicus) (UniProt P62483). The experiment can be described thus: inhibitors of rat Kvbeta2 reductase activity – biochemical, NADPH fluorescence, primary screen (AID 622).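 Further: slope of raw intensity against log time taken from 70 to 1610 s.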 Particulars: recombinant KvBeta, 4-cyanobenzaldehyde reduction, at 10 µM, stronger effect = higher value.
Experiment [5] has the same target. Briefly: enhancers of rat Kvbeta2 NADPH turnover – biochemical, NADPH fluorescence, primary screen (AID 623;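 active means NADPH fluorescence slope more negative than the mean of all samples by about 3 SD, 99.7% confidence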;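 further: fluorescence intensity change per second fitted from 20 to 320 s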). Particulars: Recombinant KvBeta, NADPH fluorescence decrease slope, 10 min; at 10 µM; stronger effect = lower value.
The target of experiment [6] is Alpha-2C adrenergic receptor (Homo sapiens) (UniProt P18825). Briefly: compounds altering alpha2C-coupled GIRK flux – cell-based, HEK293 alpha2C/GIRK1/2, thallium flux, primary screen (AID 624;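 active means fluorescence slope after compound addition differing from the mean of all screened samples at 99.7% confidence, in either direction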;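 further: slope of fluorescence ratio to pre-addition baseline per second over 15 to 24 s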). Particulars: thallium flux BTC fluorescence, at 10 µM, actives lie on both sides.
Experiment [7] is described as follows: blockers of RIG-like receptor reporter activation – cell-based, Sendai virus stimulus, luciferase, 10K MLSCN set, TLR/RLR signaling modifier project, primary screen (AID 602276;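 active means inhibition at or above 50% at 10 µM; inactive means inhibition below 50%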;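 further: firefly luciferase from ISG56 promoter only with Renilla not read in this screen; 0% = Sendai virus plus DMSO and 100% = medium plus DMSO without virus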). Particulars: HEK293 RL24 IRF3 luciferase reporter, at 10 µM, stronger effect = higher value. A general note: In a reporter assay the amount or activity of a reporter protein is the signal.
Experiment [8] can be described thus: TLR3 IRF3 reporter activation blockers – cell-based, poly I:C stimulus, luciferase, 10K MLSCN set, primary screen (AID 602277;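 active means inhibition of the reporter signal at or above 50%; inactive means inhibition below 50%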). Particulars: HEK293-TLR3 RL24 IRF3 luciferase reporter, at 10 µM, stronger effect = higher value.

Sequence of Alpha-2C adrenergic receptor (Homo sapiens) (P18825 whole entry, looked up): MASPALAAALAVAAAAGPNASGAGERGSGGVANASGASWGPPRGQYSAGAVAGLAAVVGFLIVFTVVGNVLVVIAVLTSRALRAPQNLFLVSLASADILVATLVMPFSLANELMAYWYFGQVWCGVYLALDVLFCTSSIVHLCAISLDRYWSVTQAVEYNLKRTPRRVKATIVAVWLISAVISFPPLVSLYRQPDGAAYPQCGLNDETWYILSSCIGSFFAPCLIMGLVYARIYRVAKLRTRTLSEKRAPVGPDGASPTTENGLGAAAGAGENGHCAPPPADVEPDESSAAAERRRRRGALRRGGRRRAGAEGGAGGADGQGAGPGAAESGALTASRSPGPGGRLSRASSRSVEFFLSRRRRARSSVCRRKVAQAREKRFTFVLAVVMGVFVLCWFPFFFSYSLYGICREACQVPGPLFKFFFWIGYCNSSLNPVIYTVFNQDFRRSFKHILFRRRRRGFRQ
Sequence of Voltage-gated potassium channel subunit beta-2 (Rattus norvegicus) (P62483 whole entry, looked up): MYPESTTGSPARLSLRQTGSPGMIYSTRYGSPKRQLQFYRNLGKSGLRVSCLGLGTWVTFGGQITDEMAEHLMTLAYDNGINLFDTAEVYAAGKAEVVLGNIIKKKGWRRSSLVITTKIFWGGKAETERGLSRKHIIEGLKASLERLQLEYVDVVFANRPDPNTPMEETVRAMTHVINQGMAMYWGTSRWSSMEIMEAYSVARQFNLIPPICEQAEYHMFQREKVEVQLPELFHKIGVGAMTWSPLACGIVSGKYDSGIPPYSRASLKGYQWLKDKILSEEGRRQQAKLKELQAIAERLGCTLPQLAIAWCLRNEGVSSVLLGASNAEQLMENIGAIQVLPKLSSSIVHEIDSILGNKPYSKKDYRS

One may read the inhibition as the drop in the measured response relative to a control, in per cent. For the molecule `O=C(NCc1cccs1)C1CCCN(c2ncccn2)C1` (centres undefined), the cell count in experiment [1] is 404. In addition, the inhibition is -3% (inactive) in experiment [1], -10.2% (inactive) in experiment [3], 12.7% (inactive) in experiment [7] and 9.11% (inactive) in experiment [8]. In addition, the inhibition of aggregation in experiment [2] was 13.4% (inactive). Besides, the nuclei count in experiment [2] amounted to 96.8%; in experiment [3], 123%. Further, the fluorescence slope in experiment [4] is -0.5 (inactive). Moreover, the NADPH fluorescence slope in experiment [5] is -1.3e-05 (inactive). Moreover, in experiment [6], the slope was 0.00547 (inactive).

As to `O=C(Nn1cnnc1)c1cc2c(s1)CCCC2`, the cell count in experiment [1] came to 346. The inhibition in experiment [1] was -3.4% (inactive); in experiment [3], -41.7% (inactive); in experiment [7], -4.21% (inactive); in experiment [8], 7.24% (inactive). Also, the inhibition of aggregation in experiment [2] is -5.7% (inactive). The results for the nuclei count in experiment [2] and in experiment [3] were 108% and 112%, respectively. For the same molecule, the fluorescence slope in experiment [4] is -0.411 (inactive). In experiment [5], the NADPH fluorescence slope was -4.9e-05 (inactive). Besides, the slope in experiment [6] was 0.00357 (inactive).

For the molecule `CCC(C)(C(=O)NC1CCCC1)N(Cc1cccs1)C(C)=O` (centres undefined), in experiment [1], the cell count is 472. The inhibition is 6.2% (inactive) in experiment [1], -15% (inactive) in experiment [3], 14.8% (inactive) in experiment [7] and 24.4% (inactive) in experiment [8]. For the same molecule, the inhibition of aggregation in experiment [2] was -9.4% (inactive). Further, the nuclei count in experiment [2] is 115%; in experiment [3], 93.8%. For the same molecule, the fluorescence slope in experiment [4] is -0.491 (inactive). The NADPH fluorescence slope in experiment [5] is -1.6e-05 (inactive). For the same molecule, the slope in experiment [6] is 0.00646 (inactive).

On to `COCCn1c(-c2ccco2)nc2nc3ccccc3nc21`, for which, in experiment [1], the cell count is 237. Also, the inhibition in experiment [1] was 1.6% (inactive); in experiment [3], -4.2% (inactive); in experiment [7] it was -0.433% (inactive); in experiment [8], -3.38% (inactive). Moreover, the inhibition of aggregation in experiment [2] is 23.4% (inactive). For the same molecule, the values for the nuclei count in experiment [2] and in experiment [3] were 69.1% and 98.9%, respectively. Also, the fluorescence slope in experiment [4] is -0.255 (inactive). For the same molecule, the NADPH fluorescence slope in experiment [5] was -2.3e-05 (inactive). Moreover, in experiment [6], the slope is 0.00377 (inactive).

For the molecule `CC1(C)CC(=O)CC(C2(O)C(=O)N(Cc3ccccc3)c3ccccc32)O1` (centres undefined), the cell count in experiment [1] turned out to be 500. Also, the inhibition in experiment [1] was -2.4% (inactive); in experiment [3] it was -9.4% (inactive); in experiment [7], -9.58% (inactive); in experiment [8], -5.31% (inactive). Also, in experiment [2], the inhibition of aggregation is -3.9% (inactive). In addition, the nuclei count in experiment [2] came out at 82.2%; in experiment [3], 120%. For the same molecule, the fluorescence slope in experiment [4] is -0.548 (inactive). In addition, the NADPH fluorescence slope in experiment [5] is 1.3e-05 (inactive). Besides, the slope in experiment [6] was 0.00527 (inactive).

On to `Cc1occc1C(=O)N1CCN(Cc2ccccc2)CC1`, for which the cell count in experiment [1] turned out to be 661. The inhibition was -9% (inactive) in experiment [1], -40.1% (inactive) in experiment [3], 7.4% (inactive) in experiment [7] and 34.1% (inactive) in experiment [8]. Further, the inhibition of aggregation in experiment [2] is 8.8% (inactive). In addition, the results for the nuclei count in experiment [2] and in experiment [3] were 75.8% and 104%, respectively. Also, the fluorescence slope in experiment [4] is -0.483 (inactive). For the same molecule, in experiment [5], the NADPH fluorescence slope is -3.8e-05 (inactive). In experiment [6], the slope is 0.00745 (inactive).

For the molecule `CCOC(=O)N1CCC(N(C(=O)Nc2cccc(OC)c2)C(C)CC)CC1` (centres undefined), the cell count in experiment [1] came to 534. The inhibition in experiment [1] was -4.4% (inactive); in experiment [3] it was -60.6% (inactive); in experiment [7], 12.2% (inactive); in experiment [8], 11.5% (inactive). Further, the inhibition of aggregation in experiment [2] was -16.1% (inactive). The nuclei count worked out at 44% in experiment [2] and 98.9% in experiment [3]. Also, the fluorescence slope in experiment [4] was -0.513 (inactive). Moreover, the NADPH fluorescence slope in experiment [5] is -3.9e-05 (inactive). Besides, the slope in experiment [6] is 0.00561 (inactive).

For the molecule `CC1CCCN(C(=O)C23CCC(C)(C(=O)C2)C3(C)C)C1` (centres undefined), the cell count in experiment [1] was 636. Moreover, the inhibition was 0% (inactive) in experiment [1], -29.8% (inactive) in experiment [3], 5.18% (inactive) in experiment [7] and 8.32% (inactive) in experiment [8]. In addition, in experiment [2], the inhibition of aggregation is -8.3% (inactive). The nuclei count was found to be 90.8% in experiment [2] and 99.7% in experiment [3]. The fluorescence slope in experiment [4] was -0.593 (inactive). The NADPH fluorescence slope in experiment [5] is -1.7e-05 (inactive). The slope in experiment [6] is 0.00596 (inactive).

For `O=c1c2ccccc2nc2n1CCN2`, in experiment [1], the cell count was 338. Moreover, the inhibition in experiment [1] was 4.6% (inactive); in experiment [3] it was -115% (inactive); in experiment [7] it was 21.2% (inactive); in experiment [8], 20.6% (inactive). For the same molecule, the inhibition of aggregation in experiment [2] was -10.3% (inactive). The nuclei count is 108% in experiment [2] and 131% in experiment [3]. Besides, the fluorescence slope in experiment [4] is -0.573 (inactive). In addition, the NADPH fluorescence slope in experiment [5] is 7.7e-06 (inactive). Further, the slope in experiment [6] was 0.00443 (inactive).

With `CCOc1cc(S(=O)(=O)N2CCC(Cc3ccccc3)CC2)c(OCC)cc1-n1cnnn1`, in experiment [1], the cell count worked out at 517. Moreover, the inhibition in experiment [1] was 1.9% (inactive); in experiment [3], -119% (inactive); in experiment [7], -0.144% (inactive); in experiment [8], 10.4% (inactive). In addition, in experiment [2], the inhibition of aggregation is -5.6% (inactive). The nuclei count came to 103% in experiment [2] and 178% in experiment [3]. Moreover, the fluorescence slope in experiment [4] was -0.613 (inactive). Further, in experiment [5], the NADPH fluorescence slope was 9.5e-06 (inactive). In addition, the slope in experiment [6] is 0.0103 (inactive).

As for `Cc1cc(=O)n2nc(N3CCC(C(=O)N4CCN(Cc5ccccc5)CC4)CC3)sc2n1`, in experiment [1], the cell count was found to be 450. Moreover, the inhibition in experiment [1] is -1% (inactive); in experiment [3], -31.7% (inactive); in experiment [7], 7.85% (inactive); in experiment [8], 3.68% (inactive). For the same molecule, in experiment [2], the inhibition of aggregation is -0.2% (inactive). Also, the nuclei count in experiment [2] came out at 113%; in experiment [3], 103%. For the same molecule, in experiment [4], the fluorescence slope was -0.329 (inactive). For the same molecule, the NADPH fluorescence slope in experiment [5] was -5.5e-05 (inactive). For the same molecule, in experiment [6], the slope was 0.00533 (inactive).

For `CCCSCCCNC(=O)Cn1cc2c(n1)CCC(C)C2` (centres undefined), the cell count in experiment [1] worked out at 652. In addition, the inhibition in experiment [1] is -3.3% (inactive); in experiment [3], 21.4% (inactive); in experiment [7], -8.61% (inactive); in experiment [8] it was 10.5% (inactive). Also, the inhibition of aggregation in experiment [2] was 3.5% (inactive). For the same molecule, the nuclei count in experiment [2] came to 92%; in experiment [3], 103%. For the same molecule, the fluorescence slope in experiment [4] is -0.615 (inactive). Further, the NADPH fluorescence slope in experiment [5] is -2.5e-05 (inactive). Moreover, in experiment [6], the slope was 0.00719 (inactive).

For `CC(C)C1N=C2c3ccccc3N=C(SCc3cc(=O)n4ccccc4n3)N2C1=O` (centres undefined), the cell count in experiment [1] came out at 646. In addition, the inhibition is -10.9% (inactive) in experiment [1], -35.3% (inactive) in experiment [3], 6.75% (inactive) in experiment [7] and -22.1% (inactive) in experiment [8]. The inhibition of aggregation in experiment [2] is 4.4% (inactive). Besides, the values for the nuclei count in experiment [2] and in experiment [3] were 58.8% and 90%, respectively. In addition, in experiment [4], the fluorescence slope was -0.451 (inactive). In addition, the NADPH fluorescence slope in experiment [5] is 2.2e-05 (inactive). Moreover, the slope in experiment [6] was 0.00398 (inactive).

Consider `CCOC(=O)c1c(NC(=O)c2ccn(CC)n2)sc2c1CCCC2`, for which the cell count in experiment [1] came out at 680. For the same molecule, the inhibition in experiment [1] was -10.9% (inactive); in experiment [3], -71.6% (inactive); in experiment [7], 3.28% (inactive); in experiment [8], -1.94% (inactive). Further, the inhibition of aggregation in experiment [2] is -3.6% (inactive). For the same molecule, the nuclei count in experiment [2] amounted to 97.6%; in experiment [3], 114%. Besides, in experiment [4], the fluorescence slope is -0.123 (inactive). The NADPH fluorescence slope in experiment [5] is -1.5e-06 (inactive). In experiment [6], the slope was 0.00291 (inactive).

The values above are taken from PubChem BioAssay.
